Results: the supplement of paper PMC6555819

How the values were obtained:
Test in all cases: PBM binding z-score (relative to random genomic background probes); higher = stronger binding; sequences stand for … in GC…GCGATTGACAGCGTAGAATGAAGG
[1] = system: RARb homodimer (NR concentration 270 nM)
Method in brief: (§1)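 Regression normalization was applied to scanned fluorescence from custom Agilent 4×180K protein-binding microarrays. Before scanning, arrays were incubated 1 h with ligand-free nuclear receptor dimers, and binding was detected with antibodies against each partner (one per run). Binding z-scores use the random background probes as reference.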

[2] = system: RARg:RXRa (NR concentration 270 nM, RXRa partner concentration 90 nM)
Method in brief: as §1

[3] = system: RARg homodimer (NR concentration 270 nM)
Method in brief: as §1

[4] = system: RXRa DBDmut IVT, anti-RXR (DBD mutation: RXRa K156A/R161A, NR concentration 90 nM)
Method in brief: as §1

[5] = system: RXRa homodimer (NR concentration 180 nM)
Method in brief: as §1

[6] = system: THRa:RXRa (NR concentration 90 nM, RXRa partner concentration 90 nM)
Method in brief: as §1

[7] = system: THRa homodimer (NR concentration 90 nM)
Method in brief: as §1

[8] = system: VDR homodimer (NR concentration 270 nM)
Method in brief: as §1

Sequence	PBM binding z-score [1]	PBM binding z-score [2]	PBM binding z-score [3]	PBM binding z-score [4]	PBM binding z-score [5]	PBM binding z-score [6]	PBM binding z-score [7]	PBM binding z-score [8]
GCTTGTCGATCAAGGTTAAGAAAGACTAAGCTAA	0.0989	0.457	0.385	-0.057	0.794	1.68	-0.268	-0.484
CCTACTGGGCCACGAAAAGTCATTGATTCAGTGA	0.476	0.154	0.301	-0.296	-0.0607	-0.0481	-0.645	-0.412
CCTCGGAGGACAACAGGAGATCAGAGCTGCCAGA	0.118	0.145	0.783	0.248	-0.305	0.396	-0.247	-0.168
ACTAGCAGGCCAAGTTTGGGTCACTTAAACAAAG	2.22	2.2	1.45	0.0842	0.809	2.58	1.22	0.22
CCTAGCAGGCCAATCTGGGTCACCCAAGGCTTGA	2.55	1.34	1.38	-0.396	1.07	3.92	0.793	-0.51
CCGACTGGGGCATAAGGTTCCCATAAGCCAGCCC	-0.217	-0.0298	-0.0621	-0.59	-0.271	-0.0053	-0.165	-0.209
CTCGAAAGGTCGTGCTCAGGTAAGTATACCAAAC	2.92	4.8	4.35	2.12	5.15	3.62	0.655	1.17
AATACAGGGTCATCGTAGGCCAGTGTACGCACAG	3.7	5.65	5.19	3.59	6.76	4.57	1.49	2.98
ATATGTAGGTTAGCCGGGGTCATTCAGACTAGGC	4.07	4.69	3.57	2.39	6.32	5.21	2.99	5.54
AATACAGGGTCCCTAGGCCAGAGTAGGTACGAAT	-0.162	0.119	0.25	-0.442	0.211	0.106	-0.229	0.0969
TAGCCTAGGTCATTCAGGGGACAGTATAGAAAGC	3.89	6.43	4.2	2.35	2.9	3.75	1.54	1.66
GCTCGGAGGACAAGGTCAGAGCATTGTCCGTAGA	3.1	3.37	3.72	0.0327	2.61	2.87	1.51	0.838
TCAAGCAGGCCAGAGGGTCACTCAAGAGGTACGG	2.73	2.61	2.21	0.592	2.67	1.68	-0.21	0.557
TCTATTAGTTGAAGGCCAACCGACGAGTCCGTTT	0.914	0.229	0.415	1.59	0.648	0.129	0.372	1.35
ATATGTAGGTTAAGGCTCATTCAGGTTGGTTCGC	0.698	0.684	0.622	0.534	0.844	0.76	0.71	0.761
TCTTGCAGATCAAAGGTTAAGAAAGCCGAAGCCT	1.18	1.47	0.521	0.00809	3	1.26	-0.786	-0.402
GATACAGGGTCAGCTAGAGGCCAGAGTGTGGAAA	3.67	6.74	4.74	1.34	4.41	3.15	0.703	0.787
AGTCAAAGTTCATCTAGGTAACGTAGGATATGCT	4.05	5.54	6.32	4.71	4.86	3.08	0.358	5.15
AATACAGGGTCATTGTAGGCCAGAGTACGCACAG	3.31	5.16	4.36	4.12	6.15	4.59	0.994	3.75

Sequence	PBM binding z-score [1]	PBM binding z-score [2]	PBM binding z-score [3]	PBM binding z-score [4]	PBM binding z-score [5]	PBM binding z-score [6]	PBM binding z-score [7]	PBM binding z-score [8]
TCTGCTAGGTCAACGATGATCAGCTAATCTGCTA	2.72	3.81	4.38	1.04	2.78	2.64	0.449	-0.153
CTGAGTAGGTTATGGGGCATTCAGGCAACGGTGA	0.905	0.544	0.679	-0.017	0.713	0.647	-0.0528	-0.0687
TTACCAAGGTGAGCTGAGGTCGTTGCTCCAACTC	1.57	0.912	0.763	0.505	1.26	4.78	2.1	1.93
TCATATAGGCAAACAGGTGAAAGTCCGTAAGTTA	0.521	0.00145	0.112	1.26	0.527	0.197	0.185	0.251
GCGACTGGAGCAAAGCAGGTTACCATAAGGTTGG	0.0117	-0.319	-0.395	-0.723	0.0642	1.75	-0.495	-0.492
CAAACTAGGCCACCGGAAGGTCAAAGTCCGCATG	4.21	4.82	4.07	0.796	4.1	2.93	1.18	2.29
TATCCAGGGTCAAAGGCCAGAGTACGAATGTCGA	3.6	5.88	5.26	2.94	7.51	3.75	1.3	3.46
CGTCCAAGGTCAAAGGACAGTGAAGAGATGACGG	4.02	5.79	6.52	3.52	5.67	3.76	1.95	2.37
TCTATTAGTTGATTAGGCCAACCGAAACAGCGGA	0.54	0.339	0.554	1.35	0.635	0.691	0.713	0.253
CGTCCAAGGTCAAAGGTCGGTGAAGAGATGACGG	4.52	7.18	6.2	3.85	8.84	4.24	2.17	2.78
CCGCCTGGGGCAAGGTTACCATAACGCACAGCCA	1.52	1.06	1.1	-0.994	0.987	1.3	0.7	-0.0695
GCTGCTAGGTTAGGTTGGTCAGCTAACGGGTACG	0.8	0.0162	0.355	0.0127	-0.131	0.0584	-0.34	0.253
ACTATTAGTTGACTTAGGGCAAGCGATACGACGC	0.617	0.671	0.684	0.657	0.682	0.91	-0.0225	0.0582
ATATGTAGGTTACATCCCGGTCATTCAGGCTATG	2.44	2.92	1.76	0.814	1.44	2.18	1.44	1.12
TCACGGAGGACACGAAAGGTCAGAGCTCGACATC	4.82	4.96	5.55	1.1	4.31	3.55	1.26	1.17
CAAACTAGGTCACGAAAGGTCAAGGTCGAATGAC	6.07	7.93	8.86	2.21	8	5.14	3.71	4.2
TCTGCTAGGTCAGTTGGTCAGGTAACGAGCTGCC	2.67	2.55	3.52	0.427	0.908	1.95	0.951	-0.545
TCAAGTTGGTCACGGAGGTCACACACGACGGGTA	4.54	4.9	4.56	1.53	4.68	3.72	2.55	3.44
ACTTACGGATCAACGAGGTTATAGCACGCGTATA	0.98	0.642	0.684	0.778	1.46	1.83	0.943	1.39

Sequence	PBM binding z-score [1]	PBM binding z-score [2]	PBM binding z-score [3]	PBM binding z-score [4]	PBM binding z-score [5]	PBM binding z-score [6]	PBM binding z-score [7]	PBM binding z-score [8]
TCTAGTCGGTCACGGAGGTCACACACGACGGGTA	5.2	5.84	6.47	1.15	5.17	3.94	2.48	3.72
TCGCGGAGGACACGAAGGTCAGAGCTTTCCAGAG	3.67	3.06	3.52	0.372	1.64	2.62	0.443	1.19
TCTAGCAGGCCACAGGGTCACTCAAGAGGTACGG	3.28	3.5	2.75	0.4	3.39	2.94	1.16	2.07
TCTCGGAGGACAGGAAAGGTCAGAGCTCGACATC	4.65	4.1	4.39	0.817	3.83	3.25	0.943	0.606
AGAATGAGGTTACCAAAGATCAGGAAAACGCTTG	0.544	2.13	1.58	1.15	2.56	2.88	0.443	0.0267
AGAATGAGGCTACCAAAGATCAGGGAAACGCTTG	-0.364	0.21	0.34	-0.268	0.156	0.463	-0.609	-0.541
TCGAGTAGATTACCAATGGGGCATTCAGCTTTCT	-0.458	-0.531	-0.494	0.278	-0.304	-0.599	-0.825	-0.571
ATCTCTAGGTAACAAGTTCAGTGAGAGAGAGGAC	1.86	1.4	1.54	0.761	0.903	1.49	0.878	2.81
GTACCAAGGTGAATAGGGCGTTGATGAGTAGGCG	1.21	1.13	0.952	-0.247	0.599	1.36	0.767	0.221
AATACAGGGTCATCGTAGGGCAGAGTACGCACAG	3.67	6.04	5.73	3.64	7.22	4.59	1.42	3.02
GCAGACAGGTAAAACGCAGGTAACTCAGGGTGGC	0.258	-0.164	-0.43	-0.576	0.223	0.964	-0.354	-0.545
CTACCAAGGTGAACAAGGTCGTCGATTACTATTC	2.3	2.1	1.77	1.08	2.25	3.64	1.9	1.44
TCCAGTAGGTTAGGGGCATTCAGAATGGCGTCGA	0.983	0.561	0.313	1.16	1.06	0.915	0.179	0.877
ATCGATAGGTCGACGAGGTGAGTATACACCGTTT	0.959	1.8	1.82	0.0347	1.67	2.59	0.488	0.231
TCGTGTAGATCAACAGGAGGTTAAGAAAGATCGA	0.472	0.729	0.231	-0.0769	0.672	0.819	-0.773	-0.463
CTTCCAAGGTCAAGGTCAGTGAAAGAGACTCGAA	5.12	6.79	7.26	3.07	6.55	4.54	3.64	2.79
ATCTCTAGGTAAGACTCAGTTCAGTGGAGAACGC	0.868	0.285	0.403	0.304	0.0842	0.884	0.583	1.57
AGTCAAAGTTCACTAGGGAACGTAAGATTCAGCT	3.65	4.75	5.65	4.23	3.67	2.05	-0.852	3.23
